In PubChem BioAssay:
Calls of active or inactive are those of the source. No rule for the calls is given here. Where a SMILES comes first, the peptide text is derived from it. The star is where a group is joined. Boc = CC(C)(C)OC(=O)*

target: Lethal factor (Bacillus anthracis) (UniProt P15917); experiment: Lethal factor protease inhibitors, Bacillus anthracis, multiplex microsphere cleavage assay, validation set (AID 588461); conditions: flow cytometry, at 10 µM, hits give high values
Sequence (P15917 whole entry, looked up): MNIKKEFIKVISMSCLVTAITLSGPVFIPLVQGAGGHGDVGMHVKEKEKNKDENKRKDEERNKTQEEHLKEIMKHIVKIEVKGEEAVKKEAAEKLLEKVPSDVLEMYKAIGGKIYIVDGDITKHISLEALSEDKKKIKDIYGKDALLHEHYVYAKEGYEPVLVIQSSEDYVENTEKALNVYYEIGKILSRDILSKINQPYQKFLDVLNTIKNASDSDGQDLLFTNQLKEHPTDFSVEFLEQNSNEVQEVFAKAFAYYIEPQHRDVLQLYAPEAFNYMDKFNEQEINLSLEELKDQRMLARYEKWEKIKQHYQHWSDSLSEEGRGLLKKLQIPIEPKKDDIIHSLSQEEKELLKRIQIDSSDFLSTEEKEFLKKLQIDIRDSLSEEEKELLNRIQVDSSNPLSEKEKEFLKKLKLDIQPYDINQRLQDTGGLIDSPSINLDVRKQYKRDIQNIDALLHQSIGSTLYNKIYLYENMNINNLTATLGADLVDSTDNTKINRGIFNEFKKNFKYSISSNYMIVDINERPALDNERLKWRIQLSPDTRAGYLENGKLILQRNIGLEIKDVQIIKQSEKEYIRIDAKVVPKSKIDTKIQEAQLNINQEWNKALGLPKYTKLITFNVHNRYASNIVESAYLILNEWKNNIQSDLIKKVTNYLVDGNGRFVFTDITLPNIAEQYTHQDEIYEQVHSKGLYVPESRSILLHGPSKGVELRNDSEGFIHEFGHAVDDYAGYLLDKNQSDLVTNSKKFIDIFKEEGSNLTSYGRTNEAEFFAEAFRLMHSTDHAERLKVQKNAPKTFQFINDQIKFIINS

Structure (SMILES)	inhibition
CCC(C)NCCOCCOc1ccc(Cl)c2ccccc12 (centres undefined)	-6.5% (inactive)
Fc1cccc(Cc2noc(CN3CCN(c4cnccn4)CC3)n2)c1	0.5% (inactive)
O=c1c(-c2ccccc2)c(O)c2cccc3c2n1CCC3	10.4% (inactive)
O=S(=O)(CCc1nc2ccccc2[nH]1)c1ccc(Cl)cc1	3.5% (inactive)
CC(=O)OCC(=O)[C@@]1(OC(C)=O)[C@@H](C)C[C@H]2[C@@H]3C[C@H](F)C4=CC(=O)C=C[C@]4(C)[C@@]3(F)[C@@H](O)C[C@@]21C	-0.9% (inactive)
CCc1cc(=O)oc2cc(C)c(CN3CCCC(C)C3)c(O)c12 (centres undefined)	-3.1% (inactive)
CCN1C(=O)C(CC(=O)Nc2ccc(F)cc2)N(Cc2ccco2)C1=S (centres undefined)	-7.4% (inactive)
C=CCNC(=O)c1ccc(-c2cccc([N+](=O)[O-])c2)o1	-3% (inactive)
C=C(C)C(=O)Nc1ccc(NC(C)C)cc1	5.7% (inactive)
COc1ccccc1C(CCN(Cc1ccccc1)C(C)=O)c1ccco1 (centres undefined)	-0.5% (inactive)
c1ccc2c(CC3=NCCN3)cccc2c1	-9.2% (inactive)
O=C(OCCN1CCOCC1)c1cccs1	-1.2% (inactive)
CCOc1ccc(NC(=O)N[C@@H](CCSC)C(=O)OC)cc1	-4.6% (inactive)
Cc1ccccc1OCC(O)CN1CCN(C)CC1 (centres undefined)	-2.2% (inactive)
Cc1ccc(C(=O)Nc2ccccc2C(=O)NC(C(=O)O)C(C)C)cc1 (centres undefined)	-2% (inactive)
Cc1cccc(CN2CCN(C(c3ccccc3)c3ccc(Cl)cc3)CC2)c1 (centres undefined)	-9.2% (inactive)
CCN(CC)Cc1c[nH]c2c(C(=O)OC)cccc12	6.7% (inactive)
C[C@]12CC[C@@H]3c4ccc(OS(=O)(=O)O)cc4CC[C@H]3[C@@H]1CCC2=O	-0.2% (inactive)
Nc1nc2ccc(OC(F)(F)F)cc2s1	1.8% (inactive)
NC(N)=NC(N)=Nc1ccc2ccccc2c1	1.8% (inactive)

Structure (SMILES)	inhibition
CC(C)(C)OC(=O)N1CCCC1C(=O)NC(Cc1ccccc1)C(=O)O (stereo not drawn) (Boc-Pro-Phe-OH; configuration not given here)	-0.3% (inactive)
O=c1oc2c(CN3CCCCC3)c(O)ccc2c2c1CCCCC2	1.1% (inactive)
O=C(NCCCCCc1nc2ccccc2[nH]1)c1ccccc1Cl	3.6% (inactive)
c1coc(-c2nnc3n2C2(CCCC2)Cc2ccccc2-3)c1	-5.9% (inactive)
CCOC(=O)/C=C1\NC(C)(C)Cc2cc(OC)c(OC)cc21	-2.8% (inactive)
O[C@@H](CNC[C@H](O)c1ccccc1)c1ccccc1	4.2% (inactive)
COc1ccc(C(=O)COc2ccc(F)cc2)c(O)c1	-9.8% (inactive)
COc1ccc(NC(=O)N2CCCCC2c2cccnc2)cc1 (centres undefined)	-0.9% (inactive)
C[C@@H]1C[C@H](Nc2ccccc2)c2ccccc2N1C(=O)c1cccnc1	-2.9% (inactive)
O=c1cc(CN2CCN(c3cccc(Cl)c3)CC2)c2cc(O)c(-c3ccccc3)cc2o1	-0.5% (inactive)
CC(=O)c1c[nH]c2ccc(C)cc2c1=O	-1.2% (inactive)
CC(C)OC(=O)c1ccc(NC(=O)c2cncc(Br)c2)cc1	7.4% (inactive)
Cc1cccc2c(C(=O)O)cc(-c3cccnc3)nc12	-6.1% (inactive)
CCCCOC(=O)c1ccc(N)cc1	2.2% (inactive)
COc1cc(/C=C/C(=O)N2CCCC2)cc(OC)c1OC	4.4% (inactive)
C[N+](C)(C)CCOP(=O)(O)OP(=O)([O-])OC[C@H]1O[C@@H](n2ccc(N)nc2=O)[C@H](O)[C@@H]1O	8.1% (inactive)
COc1cccc2c1C(=O)O/C2=C/c1ccc2c(c1)OCO2	2.1% (inactive)
NS(=O)(=O)c1cc2c(cc1Cl)NC(C1C[C@H]3C=C[C@@H]1C3)NS2(=O)=O (some centres undefined)	-3.2% (inactive)
Cc1csc(CCc2nc(C)cs2)n1	-2.1% (inactive)
